Measured values reported in PubChem BioAssay AID1851 (National Center for Advancing Translational Sciences (NCATS), 2009).
Several values for one entry are separate records, joined by “and”; a condition that tells them apart may be missing. Identical values can stand only once. Hit rate of the full screen: of about 16,000 compounds, about 2,600 (16%) were called active. Inconclusive results (about 20%) are left out. The list is a sample of the results. Values without a mark were called inactive. Calls come from the whole dose curve; as a rule, active = well fitted curve in the direction sought with a large enough effect; inconclusive = small, poorly fitted or top-dose-only effect, or effect the other way; inactive = no such curve, though single readings can be large or run the other way.

What follows are molecules tested against Cytochrome P450 2D6 (Homo sapiens) (UniProt P10635) (assay: Cytochrome panel assay with activity outcomes). Details: recombinant CYP, pro-luciferin dealkylation, luminescence, p450-cyp2d6; series mostly up to 57.1 µM.
% is set by controls: 0 for no effect and ±100 for the full control effect.

Chain of Cytochrome P450 2D6 (Homo sapiens) (P10635 whole entry, looked up): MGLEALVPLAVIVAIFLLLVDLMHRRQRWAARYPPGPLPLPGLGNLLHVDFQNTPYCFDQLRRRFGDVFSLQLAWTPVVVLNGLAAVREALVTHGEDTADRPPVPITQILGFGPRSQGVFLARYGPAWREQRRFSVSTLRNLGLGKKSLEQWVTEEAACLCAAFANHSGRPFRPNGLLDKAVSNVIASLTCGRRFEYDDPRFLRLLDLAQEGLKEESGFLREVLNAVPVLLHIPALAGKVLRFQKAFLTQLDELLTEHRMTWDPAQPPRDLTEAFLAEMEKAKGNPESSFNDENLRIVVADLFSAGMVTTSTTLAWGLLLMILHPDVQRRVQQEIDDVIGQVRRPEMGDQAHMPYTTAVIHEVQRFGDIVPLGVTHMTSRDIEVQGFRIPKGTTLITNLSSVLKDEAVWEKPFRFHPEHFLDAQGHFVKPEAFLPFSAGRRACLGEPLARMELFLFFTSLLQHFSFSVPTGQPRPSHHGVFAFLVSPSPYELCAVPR

Q: `Cc1cc(C)cc(C(=O)N(NC(=O)Nc2ccc(Cl)cc2)C(C)(C)C)c1` was tested. Which AC50 did it give?
A: The AC50 was “inactive”.

Q: How did the AC50 turn out when `O=C(Nc1cc2c(oc1=O)CCCC2=O)c1ccc(Cl)cc1` was run?
A: Its AC50 is “inactive”.

Q: `COc1ncc2nc(C)c(=O)n(CCC#N)c2n1` was tested. Which AC50 did it give?
A: The AC50 was “inactive”.

Q: With `CC(C(=O)NC1CCCC1)N(C(=O)c1snc(C(N)=O)c1N)c1ccc2c(c1)OCCO2` (centres undefined) as the molecule, how does the AC50 read?
A: Its AC50 is 14.1 µM (active).

Q: `COc1cc(/C=N/O)cc(Br)c1OCc1cccc(Cl)c1` was tested. Which AC50 did it give?
A: Its AC50 is “inactive”.

Q: For `COC(=O)CSc1ccc2nnc(-c3ccc(F)cc3)n2n1`, which AC50 is on record?
A: The AC50 was “inactive”.

Q: For `CC(=O)c1cc(C#N)c(Oc2ccc(F)cc2)nc1C`, which AC50 is on record?
A: The AC50 was “inactive”.

Q: With `CSc1nc(N)c2ncn([C@H]3O[C@H](COP(=O)(O)OP(=O)(O)O)[C@@H](O)[C@@H]3O)c2n1` as the molecule, how does the AC50 read?
A: Its AC50 is “inactive”.

Q: Which AC50 does the source give for `COCCn1c(=O)c(-c2cc(F)cc(F)c2)nc2cnc(N3CCNCC3)nc21` here?
A: Its AC50 is “inactive”.

Q: For `C[C@@H]1C[C@H](OC(=O)c2ccccc2O)CC(C)(C)C1`, which activity, negative = inhibition is on record?
A: Its activity, negative = inhibition is -4.22% [at 25.6 µM].

Q: How did the AC50 turn out when `COc1ccc(OC)c(CNC(=O)CCNC(=O)Cn2ccc3ccccc3c2=O)c1` was run?
A: The AC50 was “inactive”.

Q: For `CC1=NN(c2ccccc2)C(=O)[C@@H]1N=Nc1ccc(S(N)(=O)=O)cc1`, which activity, negative = inhibition is on record?
A: Its activity, negative = inhibition is 8.14% [at 11.4 µM].

Q: With `COc1cc(CNC2CCCC2)cc(Cl)c1OCc1ccccc1Cl` as the molecule, how does the AC50 read?
A: Its AC50 is 0.891 µM (active).

Q: How did the AC50 turn out when `COc1cc(/C=C\C(=O)N2CCC=CC2=O)cc(OC)c1OC` was run?
A: The AC50 was “inactive”.

Q: `COc1cc(=O)n2c(n1)SCCC2` was tested. Which AC50 did it give?
A: Its AC50 is “inactive”.

Q: For `Nc1ncnc2nc(N3CCN(CCO)CC3)[nH]c12`, which activity, negative = inhibition is on record?
A: Its activity, negative = inhibition is 6.88% [at 11.4 µM].

Q: With `COc1cccc2c(=O)c(C(=O)NCc3cccs3)c[nH]c12` as the molecule, how does the AC50 read?
A: The AC50 was 12.6 µM (active).

Q: `Cc1nn(C(=O)c2ccco2)c(C)c1Sc1ccccc1` was tested. Which AC50 did it give?
A: Its AC50 is “inactive”.

Q: Which AC50 does the source give for `CN=C(N)/N=C(\N)Nc1cc2ccccc2c2ccccc12` here?
A: Its AC50 is 1.58 µM (active).

Q: `Cc1cc(C)n(-c2nc3ccccc3c(=O)n2OCc2ccc(Cl)cc2)n1` was tested. Which AC50 did it give?
A: Its AC50 is “inactive”.

Q: `O=C(O)CCCc1ccc2ccccc2c1` was tested. Which activity, negative = inhibition did it give?
A: The activity, negative = inhibition was 0.631% [at 11.4 µM].

Q: For `COc1cc(CNCCc2ccccc2)ccc1OCC(=O)NC(C)(C)C`, which AC50 is on record?
A: Its AC50 is 3.16 µM (active).

Q: `N#Cc1ccccc1Sc1ccccc1N` was tested. Which AC50 did it give?
A: The AC50 was “inactive”.

Q: With `Fc1ccc(Nc2ccnc(-c3ccc4c(c3)OCO4)n2)cc1` as the molecule, how does the AC50 read?
A: The AC50 was 10 µM (active).

Q: With `Cc1ccccc1NC(=O)Cn1cnc2c1c(=O)n(C)c(=O)n2C` as the molecule, how does the AC50 read?
A: The AC50 was “inactive”.

Q: How did the AC50 turn out when `Cc1cnn(CCC(=O)NNC(=S)Nc2ccc(F)cc2)c1` was run?
A: Its AC50 is “inactive”.

Q: With `Cc1ccc(S(=O)(=O)N2CCC(C(=O)NCCCOC(C)C)CC2)cc1` as the molecule, how does the AC50 read?
A: The AC50 was “inactive”.

Q: `CC(C)(C)C1CCc2c(C(=O)N/N=C/c3cccs3)csc2C1` (centres undefined) was tested. Which AC50 did it give?
A: The AC50 was “inactive”.

Q: With `O=c1cc(CF)[nH]c(=S)[nH]1` as the molecule, how does the activity, negative = inhibition read?
A: The activity, negative = inhibition was 11.9% [at 11.4 µM].

Q: Which AC50 does the source give for `CCNc1ncc2nc(CCc3ccccc3)c(=O)n(Cc3ccc(F)cc3)c2n1` here?
A: Its AC50 is “inactive”.

Q: For `CCOc1cc(/C=C2\N=C(C)OC2=O)cc(Br)c1OCC(=O)OC`, which AC50 is on record?
A: The AC50 was “inactive”.

Q: For `CSc1ccc(CNc2ccccc2)cc1`, which AC50 is on record?
A: Its AC50 is “inactive”.

Q: How did the activity, negative = inhibition turn out when `COc1ccc(N(CC(=O)O)N=O)cc1` was run?
A: Its activity, negative = inhibition is 8.99% [at 11.4 µM].

Q: How did the AC50 turn out when `C/C(=N\Nc1nc(N)cc(Cl)n1)c1cccc([N+](=O)[O-])c1` was run?
A: The AC50 was “inactive”.

Q: Which AC50 does the source give for `CNC(=O)COC(=O)c1cc2c(C)nn(-c3ccc(F)cc3)c2s1` here?
A: Its AC50 is “inactive”.

Q: How did the AC50 turn out when `CCN(CC)C(=O)C1=C(C)NC(=S)NC1c1cn(-c2ccccc2)nc1-c1ccc(Cl)cc1` (centres undefined) was run?
A: The AC50 was “inactive”.

Q: For `COc1ccc(CNc2ncncc2-c2ccc(N(C)C)cc2)c(OC)c1`, which AC50 is on record?
A: The AC50 was 10 µM (active).

Q: With `COc1ccccc1N1CCN(C[C@@H](O)COc2cccc3ccccc23)CC1` as the molecule, how does the AC50 read?
A: Its AC50 is 794 nM (active) and 316 nM (active) and 126 nM (active).

Q: For `CC(=O)Nc1ccc(NC(=O)CSc2ncnn2-c2ccccc2)cc1`, which AC50 is on record?
A: The AC50 was “inactive”.

Q: Which AC50 does the source give for `COc1ccc(Cn2c(SCc3ccccc3C)nc3cc(OC)c(OC)cc3c2=N)cc1` here?
A: The AC50 was 1.26 µM (active).

Q: With `CCN1CCCC1CNC(=O)C1c2cc(OC)c(OC)cc2C(=O)N(C)C1c1cccnc1` (centres undefined) as the molecule, how does the AC50 read?
A: The AC50 was “inactive”.

Q: For `C/C(=N/O)[C@@H]1C[C@H](CC(=O)O)C1(C)C`, which activity, negative = inhibition is on record?
A: Its activity, negative = inhibition is -1.22% [at 11.4 µM].

Q: How did the AC50 turn out when `O=C(O)CCC(=O)N1CCc2cc(S(=O)(=O)NCc3cccs3)ccc21` was run?
A: The AC50 was “inactive”.

Q: How did the AC50 turn out when `COc1ncc2nc(-c3cc(F)cc(F)c3)c(=O)n(-c3ccccc3)c2n1` was run?
A: The AC50 was “inactive”.

Q: For `O=C(OCCNC(=O)c1ccc2ccccc2n1)c1ccc(F)cc1`, which AC50 is on record?
A: The AC50 was 15.8 µM (active).

Q: With `NS(=O)(=O)c1ccc(N=Nc2cc3ccccc3c(C(=O)O)c2O)cc1` as the molecule, how does the activity, negative = inhibition read?
A: The activity, negative = inhibition was 4.38% [at 11.4 µM].

Q: With `Cc1nn(-c2ccccc2)c(N2CCCCC2)c1/C=N/O` as the molecule, how does the AC50 read?
A: Its AC50 is “inactive”.

Q: With `CC(C)NC(=O)N1CC2(CCN(C(=O)c3ccncc3)CC2)C1` as the molecule, how does the AC50 read?
A: Its AC50 is “inactive”.

Q: Which AC50 does the source give for `N#C[C@H](Cc1ccc(O)cc1)c1ccc(O)cc1` here?
A: The AC50 was “inactive”.
